{
  "source": "the OligoGym collection",
  "data": [
    {"target": "FGA", "assay": "pooled miR-30 sensor sort-seq; sequence = guide strand", "conditions": "shRNA", "values": [
      {"sequence": "TTTCTCTCCACTTCTCTAGCAA", "sensor-assay potency score (higher = more potent)": 0.384},
      {"sequence": "TTCTGCACAGTTCTCTTCCCAC", "sensor-assay potency score (higher = more potent)": -0.744},
      {"sequence": "TTGTAGAGAATCTCAACTGCTT", "sensor-assay potency score (higher = more potent)": 0.304},
      {"sequence": "TATTCTGTTTGTAAAATCTTGA", "sensor-assay potency score (higher = more potent)": -0.477},
      {"sequence": "TAAATTGTTTGCTGTAACTTGA", "sensor-assay potency score (higher = more potent)": -0.0308}
    ]},
    {"target": "FGF1", "assay": "pooled miR-30 sensor sort-seq; sequence = guide strand", "conditions": "shRNA", "values": [
      {"sequence": "TTTCCAGGAACAAACATTCCTC", "sensor-assay potency score (higher = more potent)": -0.373},
      {"sequence": "TTAAACTTCTCGGTCAGGGCTG", "sensor-assay potency score (higher = more potent)": -0.0976},
      {"sequence": "TTTCTGGCCATAGTGAGTCCGA", "sensor-assay potency score (higher = more potent)": -0.918},
      {"sequence": "TTCTTCTCTGCATGCTTCTTGG", "sensor-assay potency score (higher = more potent)": -0.847},
      {"sequence": "TATATAGGTGTTGTAATGGTTC", "sensor-assay potency score (higher = more potent)": -0.522},
      {"sequence": "TTGCTTTCTGGCCATAGTGAGT", "sensor-assay potency score (higher = more potent)": -1.34},
      {"sequence": "TAGTGAGTCCGAGGACCGCGTT", "sensor-assay potency score (higher = more potent)": -1.55},
      {"sequence": "TAAACTTCTCGGTCAGGGCTGT", "sensor-assay potency score (higher = more potent)": 0.184},
      {"sequence": "TGAATGTGCTGGTCGCTCCTGT", "sensor-assay potency score (higher = more potent)": -0.0696},
      {"sequence": "TTGCAGCTCCCATTCTTCTTGA", "sensor-assay potency score (higher = more potent)": -1.07},
      {"sequence": "ATTTGGTGTCTGTGAGCCGTAT", "sensor-assay potency score (higher = more potent)": -0.909},
      {"sequence": "AACAAGATTGCTTTCTGGCCAT", "sensor-assay potency score (higher = more potent)": -0.264},
      {"sequence": "TTGGATATATAGGTGTTGTAAT", "sensor-assay potency score (higher = more potent)": -0.998},
      {"sequence": "TTTGGTGTCTGTGAGCCGTATA", "sensor-assay potency score (higher = more potent)": -0.694},
      {"sequence": "AGGCAGATTAAACTTCTCGGTC", "sensor-assay potency score (higher = more potent)": -1.58},
      {"sequence": "TCTGGCCATAGTGAGTCCGAGG", "sensor-assay potency score (higher = more potent)": -1.16},
      {"sequence": "TAATGGTTCTCCTCCAGCCTTT", "sensor-assay potency score (higher = more potent)": -0.798},
      {"sequence": "TTGGGCTTCTTGTAATTCCCTG", "sensor-assay potency score (higher = more potent)": -0.211},
      {"sequence": "TCATTTGGTGTCTGTGAGCCGT", "sensor-assay potency score (higher = more potent)": -0.0568},
      {"sequence": "TTTGCAGCTCCCATTCTTCTTG", "sensor-assay potency score (higher = more potent)": -0.462},
      {"sequence": "TGGGCTTCTTGTAATTCCCTGG", "sensor-assay potency score (higher = more potent)": -0.134},
      {"sequence": "TTCTTGGATATATAGGTGTTGT", "sensor-assay potency score (higher = more potent)": -1.22},
      {"sequence": "TTCTCTGCATGCTTCTTGGATA", "sensor-assay potency score (higher = more potent)": -0.722},
      {"sequence": "TTCCAGGAACAAACATTCCTCA", "sensor-assay potency score (higher = more potent)": -0.434}
    ]},
    {"target": "FGF23", "assay": "pooled miR-30 sensor sort-seq; sequence = guide strand", "conditions": "shRNA", "values": [
      {"sequence": "TCTGATCTGATCATCAGGGCAC", "sensor-assay potency score (higher = more potent)": 0.338},
      {"sequence": "AATGTTGCCTCTGAAATCCATG", "sensor-assay potency score (higher = more potent)": -1.53},
      {"sequence": "TTCTGCTCATCACACCTGTAAT", "sensor-assay potency score (higher = more potent)": -1.67},
      {"sequence": "TATCTTCTGCTCATCACACCTG", "sensor-assay potency score (higher = more potent)": 0.064},
      {"sequence": "TTGCCTCTGAAATCCATGCAGA", "sensor-assay potency score (higher = more potent)": -1.09},
      {"sequence": "TTCTTGTGGATCTGCAGGTGGT", "sensor-assay potency score (higher = more potent)": -1.08},
      {"sequence": "TTGGAACCTGCAGTTCTCCGGG", "sensor-assay potency score (higher = more potent)": 0.14},
      {"sequence": "TGGATCTGCAGGTGGTAGCTGT", "sensor-assay potency score (higher = more potent)": -0.923},
      {"sequence": "ATCCTCTGATCTGATCATCAGG", "sensor-assay potency score (higher = more potent)": -1.39},
      {"sequence": "TAATGGGTCACTGGCCATCGGG", "sensor-assay potency score (higher = more potent)": -1.63},
      {"sequence": "TGGAACCTGCAGTTCTCCGGGT", "sensor-assay potency score (higher = more potent)": -0.566}
    ]}
  ]
}
